Compounds without any hit were thinned out: in the full panel of roughly 83,000, 20% have a hit.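 Percent growth is the endpoint: 0 to 100 indicates growth inhibition (40 means 60% inhibition), 0 means no net growth, and negative values indicate cell death.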 Values without a mark were called inactive. Activity calls are given as the source filed them. The calls were made as follows: active = growth percent below 10; inactive = the rest.
Legend:
Test in all cases: NCI-60 one-dose screen, 48 h (100 = growth as untreated, 0 = no growth, -100 = all killed)
Conditions in all cases: 10 µM unless noted
SK-MEL-2 melanoma = tested on: SK-MEL-2 melanoma
EKVX NSCLC = tested on: EKVX NSCLC
SN12C renal = tested on: SN12C renal
UO-31 renal = tested on: UO-31 renal
TK-10 renal = tested on: TK-10 renal
ACHN renal = tested on: ACHN renal
CAKI-1 renal = tested on: CAKI-1 renal
A498 renal = tested on: A498 renal
CCRF-CEM leukemia = tested on: CCRF-CEM leukemia
MOLT-4 leukemia = tested on: MOLT-4 leukemia

SMILES | growth (SK-MEL-2 melanoma) | growth (EKVX NSCLC) | growth (SN12C renal) | growth (UO-31 renal) | growth (TK-10 renal) | growth (ACHN renal) | growth (CAKI-1 renal) | growth (A498 renal) | growth (CCRF-CEM leukemia) | growth (MOLT-4 leukemia)
C=C1C(=O)O[C@H]2[C@H]1CC/C(CNC(=O)/C=C/c1ccc(Cl)cc1Cl)=C\CC[C@@]1(C)O[C@@H]21 | -13.8% (active) | -35.8% (active) | -43.4% (active) | -90.2% (active) | -88.8% (active) | -79.9% (active) | -31.2% (active) | -3.46% (active) | -30.7% (active) | 
CCCCn1c(=O)c2c(nc3n2CCCN3CCc2ccc(OCC(=O)NCCN(CC)CC)cc2)n(CCCC)c1=O | 73.8% | 70.5% | 64.6% | 43.2% | 71.7% | 78.3% | 77.6% | 1.86% (active) | 24.6% | 
Cc1ccc(NCCN(C)C)c2c(=O)c3ccccc3sc12 | 71.9% | 49.4% | 25.1% | -30.5% (active) | 54.8% | 3.03% (active) | -20% (active) | 37.6% | 27% | 
CC(CCc1ccc(Cl)c(Cl)c1)NCc1ccc(C(C)(C)C)cc1 (configuration not stated) | 105% | 102% | 91.9% | 78.6% | 78.4% | 92.7% | 85.9% | 90.8% | 77.2% | 
O=C(CCCCCCN1CC(=O)N2[C@@H](c3ccccc3Cl)c3[nH]c4ccccc4c3C[C@H]2C1=O)NO | 70.1% | 82.2% | 70.1% | 55.6% | 68.9% | 81.7% | 71.4% | 73.5% | 17.8% | 
COC(=O)[C@]12CC[C@@H](C)[C@H](C)[C@@H]1C1=CC[C@@H]3[C@@]4(C)C(C=O)=C[C@@](C)(COC(C)=O)[C@@H]4C(=O)C[C@@]3(C)[C@]1(C)CC2 | 43% | 36.1% | 43.6% | 34.1% | 36.8% | 23.5% | 44.6% | 60.5% | 43.9% | 
CN(C)CC1C(=O)O[C@H]2[C@H]1CC/C(COC(=O)c1cc3ccccc3[nH]1)=C\CC[C@@]1(C)O[C@@H]21 (some centres not stated) | -55% (active) | -27.4% (active) | -22.1% (active) | -92.7% (active) | -89.2% (active) | -82.4% (active) | -14.4% (active) | 5.21% (active) | 1.08% (active) | 
O=S(=O)(Nc1cccc(Cl)c1)c1ccc(-c2cnc(C3CC3)o2)cc1 | 58.8% | 35.1% | 39.7% | 35.5% | 45.9% | 37.1% | 29.8% | -3.4% (active) | 12.8% | 
CCN(CC)CCCCCCNc1cc(OC)c(Cl)c2cccnc12 | 92.4% | 85.6% | 67.7% | 51.8% | 85.3% | 82.5% | 84.6% | 45.3% | 84.7% | 
COc1ccc(-c2nc3c(c(=O)n2C(C)=O)C(c2ccc(Cl)cc2)c2sc4c(Cl)cccc4c2O3)cc1 (configuration not stated) | -11.5% (active) | 24.6% | -35.1% (active) | 6.4% (active) | -35.6% (active) | 8.98% (active) | -6.4% (active) | -2.79% (active) | -3.94% (active) | 
N#Cc1c(N)nc(NCCO)nc1-c1ccc(F)cc1 | 108% | 89.9% | 103% | 92.8% | 106% | 100% | 95.9% | 89.1% | 112% | 
CC(C)CCC[C@@H](C)[C@H]1CC[C@H]2[C@@H](Nc3ccc(O)cc3)CCC[C@]12C | 86.1% | 109% | 108% | 7.74% (active) | 83% | 78.8% | 37.7% | 67.6% | 32.2% | 
O=C(Nc1ccc(-n2cc(-c3ccncc3)c(-c3ccc(Cl)c(O)c3)n2)cc1)N1CCOCC1 | 110% | 102% | 99.2% | 75.6% | 117% | 97.6% | 105% | 121% | 112% | 
COc1ccc(-c2cc(-c3cc(OC)ccc3OC)nc(SCC(=O)c3ccccc3)c2C#N)cc1 | 89.6% | 100% | 93.7% | 81.9% | 114% | 91.6% | 95.3% | 93.9% | 111% | 
Cc1nc2c(c(N3CCCc4ccccc43)n1)CCC2 | 43.9% | 86.4% | 31.5% | 29.6% | 57.8% | 18.8% | 20.7% | -1.39% (active) | 1.69% (active) | 
CCOc1c(C#N)nnc2c(C#N)c(NC(=O)c3ccccc3)nn12 | 112% | 93.8% | 100% | 86.3% | 116% | 98.4% | 93.7% | 93.4% | 102% | 
c1c[nH]c(CNC2CCCCC2)c1 | 115% | 108% | 107% | 89.8% | 120% | 98.1% | 96.1% | 91.3% | 96.6% | 
COc1cccc(C(=O)NCCNc2cc(-c3cn(-c4ccccc4)nc3-c3cccc(OC)c3)ccn2)c1 | 57.2% | 69% | 74.4% | 39.9% | 80.4% | 69.8% | 69.2% | 59% | 25.6% | 
NC(=S)Nc1cccc(O)c1 | 99.1% | 93% | 95.9% | 80% | 91.8% | 90.3% | 90% | 115% | 103% | 
NC(=O)c1ccc[n+](Cc2ccc(Cl)cc2Cl)c1 | 95.7% | 107% | 101% | 99.8% | 88.4% | 109% | 107% | 99.8% | 97.4% | 
O=C(N=c1oc2ccccc2cc1-c1cc2ccccc2[nH]1)c1ccc(Cl)cc1 | 101% | 38.9% | 80.3% | 54.5% | 53.1% | 6.82% (active) | 56.2% | 69.6% | 24.7% | 
COc1ccc(CNC(=O)C(O)C(Cc2ccccc2)NC(=O)c2[nH]c3ccccc3c(=O)c2C)cc1OC (configuration not stated) | 99.5% | 99% | 103% | 98.7% | 93.6% | 108% | 99.6% | 113% | 108% | 99.8%
CCCCNC(=O)Oc1ccc2c(=O)c3sc4c(=O)c5ccccc5c(=O)c4c3c(=O)c2c1 | -54.7% (active) | -77.7% (active) | -86.3% (active) | -56.7% (active) | -95.2% (active) | -88.9% (active) | -75.4% (active) | -98.8% (active) | -29.4% (active) | -44.4% (active)
CCN(CC)S(=O)(=O)c1cccc(-c2ccc3c(NC(=O)C4CC4)n[nH]c3c2)c1 | -16.9% [6.25 µM] (active) | 27.5% [6.25 µM] | 38.8% [6.25 µM] | 36% [6.25 µM] | 35.4% [6.25 µM] | 27.2% [6.25 µM] | 37.7% [6.25 µM] | 9.92% [6.25 µM] (active) | 17.6% [6.25 µM] | 10.4% [6.25 µM]
Nc1cc2c3c(cccc3c1)C(=O)N(CCN1CCCC1)C2=O | 60.2% | 73% | 31.9% | 13.5% | 105% | 4.18% (active) | 7.81% (active) | 0.673% (active) | 28.7% | 
CN1CCN(CCCOc2ccc3nc(Nc4ccc(F)c(F)c4)ccc3c2)CC1 | 54.4% | 61.7% | 68% | 47.4% | 41.7% | 44.3% | 73.3% | 33.4% | 17.2% | 
COc1ccc(C2c3ccc4ccccc4c3Oc3nc(C)[nH]c(=O)c32)cc1 (configuration not stated) | 112% | 103% | 99.4% | -97.5% (active) | 116% | 92.3% | 73.9% | 92.5% | 106% | 115%
CNc1ccc(NC)c2c1C(=O)c1ccccc1C2=O | 97.7% | 94.6% | 80.3% | 77.7% | 84.9% | 77.7% | 76.4% | 94.4% | 84.3% | 92.1%

— PubChem BioAssay (NCI)
